High-throughput results: PubChem, several laboratories
hgDAF12 agonist = activates the H. glycines DAF-12 receptor ligand-binding domain; actives 1.8% (n = 370,000); activation, % at 6.8 µM; HEK293 GAL4-hgDAF12 UAS-luciferase reporter, agonist luminescence; normalized to butyrate control;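 active = activation above a cutoff set at the mean of all screened compounds plus 3 SD, cut at about 10% in these data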
ssDAF12 agonist = S. stercoralis DAF-12 activation, primary screen; HEK293 ssDAF-12/GRIP1 lit1-tk-luc reporter, luminescence; % of 3 µM dafachronic acid response; activation, % at 6.8 µM; actives 1% (n = 370,000); AID 652126;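 active = activation above the mean over all tested compounds plus 3 SD, cut at about 0.9% in these data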
hcDAF12 agonist = activators of H. contortus DAF-12 nuclear receptor | HEK293 hcDAF-12 lit1-tk-luc reporter, luminescence; 0% DMSO, 100% Δ7-dafachronic acid | activation, % at 6.8 µM | actives 1.4% (n = 370,000);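 active = activation above the mean of all tested compounds plus 3 SD, cut at about 5.5% in these data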
APP 5'UTR act = APP 5'UTR luciferase reporter activation; SH-SY5Y APP 5'UTR luciferase reporter, luminescence; zero percent = DMSO vehicle wells; activation, % at 2 µM; actives 1% (n = 190,000); AID 1276;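 active = activation above a set limit, based on mean plus 3 SD of controls, cut at about 140% in these data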
NF-kB neuron act = compounds increasing NF-kB expression in human neuronal cells; NF-kB reporter expression; stronger effect = higher value; fold change at 12.5 µM; actives 1.6% (n = 190,000); AID 1239; in the data active = fold change above about 3.3
LXR ag = LXR-beta agonism as hcDAF-12 counter-screen; 3,400 tested, under 10 active; shares compounds with hcDAF12 agonist; activation, % at 6.8 µM; AID 743027; HEK293 Gal4-LXR tk-luc reporter, luminescence, 24 h; normalized: DMSO 0%, positive control 100%;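 active = mean percent activation of the reporter above a cutoff set as the average over tested compounds plus their standard deviation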
Target sequence (P55055 whole entry, looked up, the tested form may be a part): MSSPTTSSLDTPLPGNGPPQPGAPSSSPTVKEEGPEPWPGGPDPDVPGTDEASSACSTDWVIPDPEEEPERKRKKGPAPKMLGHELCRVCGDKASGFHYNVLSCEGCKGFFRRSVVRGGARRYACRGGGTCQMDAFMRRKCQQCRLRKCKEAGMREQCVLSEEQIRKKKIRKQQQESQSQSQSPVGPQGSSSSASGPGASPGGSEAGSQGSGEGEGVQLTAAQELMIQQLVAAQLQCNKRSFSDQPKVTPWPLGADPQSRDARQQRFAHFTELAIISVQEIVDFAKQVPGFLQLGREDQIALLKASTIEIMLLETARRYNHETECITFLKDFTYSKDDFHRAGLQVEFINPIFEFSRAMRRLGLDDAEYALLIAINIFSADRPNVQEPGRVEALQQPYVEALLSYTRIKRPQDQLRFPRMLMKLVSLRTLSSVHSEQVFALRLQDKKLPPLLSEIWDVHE
hcDAF12 ag = hcDAF-12 agonism, confirmation assay. actives 61% (n = 3,400). shares compounds with hcDAF12 agonist. HEK293 hcDAF-12 lit1-tk-luc reporter, luminescence; % of Δ7-dafachronic acid response. AID 743032. activation, % at 6.8 µM;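 active = mean activation across triplicate tests above the threshold derived from the earlier primary screen, cut at about 5.5% in these data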
hgDAF12 conf = hgDAF-12 agonism, confirmation assay; shares compounds with hgDAF12 agonist; HEK293 GAL4-hgDAF12 luciferase reporter, agonist mode; percent of butyrate response; activation, % at 6.8 µM; actives 80% (n = 3,300);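 active = mean activation over triplicate wells above the hit cutoff derived from the earlier primary screen, cut at about 11% in these data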
LXR ag 2 = counter-screen for DAF-12 agonists: agonists of human LXR-beta; shares compounds with hgDAF12 agonist; HEK293 Gal4-LXR luciferase reporter, 24 h; activation, % at 6.8 µM; 3,300 tested, under 10 active; AID 743051;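 active = mean activation of the triplicate above a set limit carried over from the primary screen, none filed active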
Of the large screens only hits and unclear results are named; the others gave an inactive call (follow-up assays come after a bar, where shown). Rows were chosen to be rich in hits. Some 3.4% of all compounds tested hit in one or more screens of this group.

CC(C)n1nnnc1C1c2ccccc2C(=O)N1CCc1c[nH]c2ccccc12 (configuration not stated)	none (no result: APP 5'UTR act, NF-kB neuron act)
CCc1csc(N2[C@H](CN(CCOC)S(=O)(=O)c3ccccc3[N+](=O)[O-])[C@H](c3ccccc3)[C@@H]2CO)n1	none (no result: APP 5'UTR act, NF-kB neuron act)
Cc1ccc(-c2nnc(-c3ccccc3Br)o2)cc1	hgDAF12 agonist 20, ssDAF12 agonist 1.8, hcDAF12 agonist 15 (no result: APP 5'UTR act, NF-kB neuron act) | LXR ag inactive | hcDAF12 ag 10 | hgDAF12 conf 20 | LXR ag 2 inactive
Fc1ccc(CN2CCN(c3ncc(Cc4ccccc4)cn3)CC2)c(Cl)c1	none (no result: APP 5'UTR act, NF-kB neuron act)
O=Cc1c(Sc2ccccn2)nc2ccccn2c1=O	none
CCC(=O)Nc1ccc2oc(-c3cccc(C)c3)nc2c1	hgDAF12 agonist 15, hcDAF12 agonist 6.9, APP 5'UTR act 190, NF-kB neuron act 3.5 | LXR ag inactive | hcDAF12 ag 7.9 | hgDAF12 conf 16 | LXR ag 2 inactive
COc1ccc(CCNC(=O)c2cc(-c3cccs3)on2)cc1OC	none (no result: hgDAF12 agonist, ssDAF12 agonist, hcDAF12 agonist)
C1=C(c2cn(-c3nc4ccccc4s3)nn2)CCCC1	hgDAF12 agonist 20, hcDAF12 agonist 12 (no result: APP 5'UTR act, NF-kB neuron act) | LXR ag inactive | hcDAF12 ag 8.5 | hgDAF12 conf 20 | LXR ag 2 inactive
CCN(CC)C(=O)CC[C@H]1CC[C@]2(CCCN(S(C)(=O)=O)C2)O1	none (no result: APP 5'UTR act, NF-kB neuron act)
CN(C)c1ccc(C2NC(=O)c3ccccc3N2)cc1 (configuration not stated)	hgDAF12 agonist 14, hcDAF12 agonist 8.1 (no result: APP 5'UTR act, NF-kB neuron act) | LXR ag inactive | hcDAF12 ag 8.3 | hgDAF12 conf 20 | LXR ag 2 inactive
COc1cccc(/C=C/c2ccc3cccc(O)c3n2)c1	hgDAF12 agonist 14, ssDAF12 agonist 1.5, hcDAF12 agonist 9.0 (no result: APP 5'UTR act, NF-kB neuron act) | LXR ag inactive | hcDAF12 ag 8.5 | hgDAF12 conf 24 | LXR ag 2 inactive
Cc1c(=O)n(OCc2cccc(F)c2)c2ccccc2[n+]1[O-]	none
O=[N+]([O-])c1ccc(Sc2cccc3cccnc23)cc1	none
c1ccc2nc3c(ccc4ccccc43)cc2c1	hgDAF12 agonist 21, ssDAF12 agonist 0.9, hcDAF12 agonist 12 (no result: APP 5'UTR act, NF-kB neuron act) | LXR ag inactive | hcDAF12 ag 11 | hgDAF12 conf 16 | LXR ag 2 inactive
CCCCNC(=O)c1cc(-c2ccc3c(c2)OCO3)on1	none (no result: APP 5'UTR act, NF-kB neuron act)
Cc1ccc(/C=N/Nc2ccc3ccccc3n2)o1	hgDAF12 agonist 22, ssDAF12 agonist 1.1, hcDAF12 agonist 8.8, APP 5'UTR act 183 | LXR ag inactive | hcDAF12 ag 10 | hgDAF12 conf 11 | LXR ag 2 inactive
c1ccc2sc(-n3cc(C4CCCCC4)nn3)nc2c1	hgDAF12 agonist 26, ssDAF12 agonist 1.3, hcDAF12 agonist 6.6 (no result: APP 5'UTR act, NF-kB neuron act) | LXR ag inactive | hcDAF12 ag 5.9 | hgDAF12 conf 25 | LXR ag 2 inactive
Cn1c(=O)c(=O)n(C)c2cc(S(=O)(=O)N3CCN(CCO)CC3)ccc21	none (no result: APP 5'UTR act, NF-kB neuron act)
O=C(c1cc(-c2ccc(Cl)c(Cl)c2)on1)N1CCCCC1	none
O=C(CCCc1ccccc1)NC12CC3CC(CC(C3)C1)C2	hgDAF12 agonist 17, ssDAF12 agonist 1.2, hcDAF12 agonist 8.4 (no result: APP 5'UTR act, NF-kB neuron act) | LXR ag inactive | hcDAF12 ag 6.9 | hgDAF12 conf 15 | LXR ag 2 inactive
O=C(NCC(c1ccccc1)c1ccccc1)[C@H](Cc1c[nH]c2ccccc12)NC1(C(=O)NC2CCCCC2)CCC1	none (no result: APP 5'UTR act, NF-kB neuron act)
O=C(NCCCc1ccccc1)[C@H](Cc1c[nH]c2ccccc12)NC1(C(=O)NCCc2c[nH]c3ccccc23)CCOCC1	none (no result: APP 5'UTR act, NF-kB neuron act)
Cc1ccc2nc(-c3ccc(NC(=O)CCS(=O)(=O)c4ccccc4)cc3)sc2c1	hgDAF12 agonist 18, ssDAF12 agonist 1.5, hcDAF12 agonist 8.9, NF-kB neuron act 3.6 | LXR ag inactive | hcDAF12 ag 7.6 | hgDAF12 conf 13 | LXR ag 2 inactive
CCOc1ccc(-c2nnc(-c3cccs3)o2)cc1	hgDAF12 agonist 16, hcDAF12 agonist 7.4, NF-kB neuron act 4.2 | LXR ag inactive | hcDAF12 ag 7.8 | hgDAF12 conf 15 | LXR ag 2 inactive
O=C(CN(CCc1ccccc1)S(=O)(=O)c1cccs1)N1CCOCC1	none (no result: APP 5'UTR act, NF-kB neuron act)
COc1ccc(/C=C2\SC(=O)N(CCC(=O)N(C)C3CCS(=O)(=O)C3)C2=O)cc1 (configuration not stated)	none (no result: APP 5'UTR act, NF-kB neuron act)
CCN(Cc1ccccc1)c1ccc(/C=C(\C#N)c2ccccn2)cc1	hgDAF12 agonist 27, ssDAF12 agonist 2.1, hcDAF12 agonist 9.3 | LXR ag inactive | hcDAF12 ag inactive | hgDAF12 conf 13 | LXR ag 2 inactive
Cn1ccsc1=NC(=O)c1ccc(Cl)cc1	hgDAF12 agonist 14, ssDAF12 agonist 1.1, hcDAF12 agonist 9.4 | LXR ag inactive | hcDAF12 ag 7.9 | hgDAF12 conf 12 | LXR ag 2 inactive
CCOC(=O)c1c(C)[nH]c(C(=O)OCC(=O)c2ccccc2)c1C	hgDAF12 agonist 14, hcDAF12 agonist 7.4 (no result: APP 5'UTR act, NF-kB neuron act) | LXR ag inactive | hcDAF12 ag inactive | hgDAF12 conf 17 | LXR ag 2 inactive
CC(C)(C)C(=O)OC12CCCN(C1)/C(=C/c1cccnc1)C2 (configuration not stated)	none (no result: APP 5'UTR act, NF-kB neuron act)
COc1ccc(C2=NN3C(C2)c2ccccc2OC32C(=O)N(C)c3ccccc32)cc1 (configuration not stated)	hgDAF12 agonist 17, ssDAF12 agonist 2.4, hcDAF12 agonist 12, APP 5'UTR act 187, NF-kB neuron act 6 | LXR ag inactive | hcDAF12 ag inactive | hgDAF12 conf 22 | LXR ag 2 inactive
O=C(NC1=NCCS1)c1ccc(Cl)c(Cl)c1	hgDAF12 agonist 20, hcDAF12 agonist 9.2 (no result: APP 5'UTR act, NF-kB neuron act) | LXR ag inactive | hcDAF12 ag 7.5 | hgDAF12 conf 18 | LXR ag 2 inactive
Cc1ccc(C(=O)c2c3ccc([N+](=O)[O-])cc3[n+]([O-])n2CCCC(N)=O)cc1	none (no result: APP 5'UTR act, NF-kB neuron act)
Cc1ccc(Cn2nnc3c(=O)[nH]c(C4CCCN(S(=O)(=O)c5ccc(F)cc5)C4)nc32)cc1 (configuration not stated)	none (no result: APP 5'UTR act, NF-kB neuron act)
NC(=O)c1c(NC(=O)c2ccco2)sc2c1CCC2	hgDAF12 agonist 14, ssDAF12 agonist 1.1, hcDAF12 agonist 6.7 | LXR ag inactive | hcDAF12 ag 8.9 | hgDAF12 conf 17 | LXR ag 2 inactive
